# In ChEMBL document CHEMBL4513216, “Probing the Open Global Health Chemical Diversity Library for Multistage-Active Starting Points for Next-Generation Antimalarials” (ACS Infect Dis, 2020):
# The whole screen tested about 69,000 compounds, of which about 8,600 (12%) showed an effect of 50% or more. The entries come from a sample that favours strong results as a whole.
# Test system: Plasmodium berghei
# Test: Screen against P. berghei liver stage (PbLuc), transformed with Luciferase, at 10uM
# Type: functional, HepG2
# Settings: tested at 10 uM
row,SMILES,INHIBITION
1,COCCN(C)C(C(=O)O)c1ccc(F)c(Cl)c1 (configuration not stated),40.3%
2,CC(=O)c1cccc(OCCCC(=O)N(C)CCC(F)(F)F)c1,57.3%
3,Cc1cc(-c2ccc(C(=O)O)cc2)nc(C2CCN(C(C)C)CC2)n1,2.71%
4,Cc1nc(CN2CCCC(Cn3cc(CCO)nn3)C2)c[nH]1 (configuration not stated),18.5%
5,CCSC1=Nc2c(cnn2-c2ccc(Cl)cc2)C2=NCCCN12,-37.1%
6,O=C(N1CCCC1)N1CC[C@H]2OCC[C@@]2(COc2ncccc2F)C1,4.1%
7,CCOc1cc(CNc2nnn(C)n2)ccc1OCc1ccc(Cl)cc1,63.1%
8,CCc1ccsc1C(=O)NCCn1nc2ccccn2c1=O,14.4%
9,CNC(=O)c1ccc(CNC(=O)NCCN(C)C2CCCC2)cc1,-2.53%
10,CCc1nnc(CN2CCCC(c3cc(C(N)=O)[nH]n3)C2)o1 (configuration not stated),4.71%
11,O=C(CCN1CCOC(Cn2cccn2)C1)NC1CCCCC1 (configuration not stated),-107%
12,CN1CCC2(C=C(C(=O)N(C)C)c3ccccc32)CC1,63.8%
13,CSCC(CCO)NC(=O)Nc1cccc(Br)c1 (configuration not stated),-4.94%
14,CN(C)C(=O)c1cccc(NC(=O)c2cnn(C)c2)c1,52.4%
15,COc1cccc2c3c(c(=O)[nH]c12)CCO3,20.9%
16,COc1ccccc1CC(C)CC(=O)O (configuration not stated),29.3%
17,CC(C)c1nc(CN2CCCC2c2cnn(C)c2)cs1 (configuration not stated),19.4%
18,COc1coc(CN2CCCC(CCc3c(F)cccc3F)C2)cc1=O (configuration not stated),56.3%
19,CN(CCOc1cccc(F)c1)Cc1nc2c(cnn2C)c(=O)[nH]1,55.2%
20,Cc1ccc(CNC(=O)CN(C)CC2CCN(CCO)CC2)s1,53.8%
21,CCS(=O)(=O)N1CCc2c(COC)cncc2C1,23.1%
22,Cc1ocnc1C(=O)N1CCC2(CC1)c1nc[nH]c1CCN2CC(C)C,47.4%
23,CN1C(=O)[C@@H]2CC[C@H]1CN(Cc1cccc(OCc3ccccn3)c1)C2,47.5%
24,CCc1c(C)sc2ncnc(N3CCN(C4CCOCC4)CC3)c12,4.15%
25,COc1ccc(Cc2nc3c([nH]2)CC(C)(C)CNC3=O)cc1OC,13.9%
26,Cc1cc(C(=O)N2CCn3c(COCC4CCCC4)cnc3C2C)on1 (configuration not stated),37.3%

row,SMILES,INHIBITION
1,COc1cc(CC2CC(C(N)=O)=NO2)cc2c1OCO2 (configuration not stated),16.3%
2,O=C(Nc1ccc2c(c1)OCCO2)N1CCCN(Cc2cccs2)CC1,-14.1%
3,Cc1cnn(CCNCC(=O)NCCOc2ccc(F)cc2)c1,45.7%
4,CC1(C)CC(n2cc3nc(N4CCOCC4)[nH]cc-3c2=O)CC(C)(C)N1,60.1%
5,O=C([C@@H]1C[C@@H]2CCN(CCc3ccccc3)C[C@H]2O1)N1CCCC1,50%
6,Cc1cc(NC(=O)C(C)Nc2cccc(COCc3ccco3)c2)on1 (configuration not stated),39.5%
7,CCCC(=O)N1CCOC2(COCCN(CC(=O)NC)C2)C1 (configuration not stated),3.25%
8,Cc1nn(C)c(C)c1C1COCCN1C(=O)CCc1ccccc1 (configuration not stated),5.7%
9,Cn1cc(CN2CC[C@H]3OCC[C@@H](C(=O)Nc4cnccn4)[C@@H]3C2)cn1,38.5%
10,CC1COCCN1Cc1nc(-c2ccc(F)cc2)no1 (configuration not stated),-0.113%
11,COc1ccc(Cl)cc1NCC(=O)NCCNc1ncccn1,45.7%
12,CC(C)c1nnc(C2CCN(CC(=O)Nc3cccnc3)CC2)o1,-39.2%
13,Cc1n[nH]c(C)c1CCCN(C)c1cc(N(C)C)ncn1,8.51%
14,Cc1cc(N2CCc3c(ncn3C)C2)nc(N)n1,-14.9%
15,Clc1cccnc1OC1CCNCC1,28.6%
16,c1cnc(N2CCO[C@H]3CN(Cc4csnn4)C[C@H]32)nc1,42.7%
17,Cc1cccc(NC(=O)N2CCC3(CC(=O)N(c4ccsc4)C3)C2)c1 (configuration not stated),12.4%
18,CCN1CC[C@@]2(C(=O)N3CCOCC3)CCN(S(=O)(=O)CC)CC[C@@H]12,17.4%
19,COc1ccccc1CN(Cc1cccs1)S(=O)(=O)N(C)C(C)C,67.5%
20,Cn1ccc(C(=O)NCc2cccc(CN3CCCC3)c2)cc1=O,48.8%
21,NC(=O)C1CCN(C(=O)CCn2ccc3ccc(F)cc32)CC1,33%
22,Cn1cc(C2CCCN2CCCn2c(=O)oc3ccccc32)cn1 (configuration not stated),1.84%
23,CC1(C(=O)N2CCN(C3CCCC3)CC2)CNCCO1 (configuration not stated),-21.4%
24,CC(C)COc1cccc(-c2nc3c([nH]2)CCNC3)c1,41.5%
25,CC(Cn1ccnc1)NC(=O)NCCN1CCCCCC1=O (configuration not stated),5.29%
26,Cn1c2c(c(=O)c3ccccc31)CCC(C)(C)O2,-27.3%
